The supplement of paper PMC10849652
About 8,800 targets were measured; listed, in parts, are those with a hit and a random draw of the rest. About 0.5% of all pairs of compound and target were hits. A number with no mark means an inactive call.

Key:
Assay in all cases: log2 fold change, soluble protein after heating vs DMSO (PISA); higher = thermal stabilisation; K562 lysate, 10 uM; active = over 0.2 and 3.5 SD of the protein, either way, in both replicates (recomputed)
[1] = compound: C=CC(=O)N1CCC[C@@H](n2nc(-c3ccc(Oc4ccccc4)cc3)c3c(N)ncnc32)C1 [ibrutinib]
Procedure, shortened: (§1)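 To prepare the extract, K562 pellets were dounce-homogenised in PBS pH 7.4 with 1 mM MgCl2, giving crude material at 1 mg/mL protein. This was treated with 10 μM compound for 30 min, then heated in aliquots for 3 min over 48°C-58°C before pooling and addition of NP-40 to 0.5% at 4°C. Centrifugation at 21,000xg for 90 min left soluble protein in the supernatant, which TMTpro 16plex LC-MS/MS quantified with equalised channel sums. Results are log-two fold changes in thermal stability compared with solvent controls, from duplicates.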

[2] = compound: CC(=O)c1cnc2ccc(-c3cc(Cl)c(O)c(Cl)c3)nc2c1N[C@H]1CC[C@H](CN(C)C)CC1
Procedure, shortened: as §1

[3] = compound: CC(C)(C)Cn1c(N)nc2ccc(-c3[nH]c(C(C)(C)C)nc3-c3ccc(F)cc3)nc21 [ralimetinib]
Procedure, shortened: as §1

[4] = compound: CC(C)(O)CC(=O)NCCn1ccc2ncnc(Nc3ccc(Oc4cccc(C(F)(F)F)c4)c(Cl)c3)c21
Procedure, shortened: as §1

[5] = compound: CC(C)C1=C2N=C(C=C(N2N=C1)NCC3=CC=CC=C3)NCCCCCCN
Procedure, shortened: as §1

[6] = compound: CC1=C(C(CC(=O)N1)C2=CC=C(C=C2)C(F)(F)F)C(=O)NC3=C(C=C4C(=C3)C=NN4)F
Procedure, shortened: as §1

[7] = compound: CC1=C(C2=C(C=C1)C(=O)C3=CC=CC=C3N2CCCN)C
Procedure, shortened: as §1

[8] = compound: CC1=C(C=C(C=C1)NC(=O)C2=CC(=CC=C2)C(C)(C)C#N)NC3=CC4=C(C=C3)N=CN(C4=O)C
Procedure, shortened: as §1

[9] = compound: CC1=C(C=C(C=C1)NC(=O)C2=CC(=CC=C2)N(C)C)NC(=O)C3=CC=C(C=C3)O
Procedure, shortened: as §1

[10] = compound: CC1=CC=C(C=C1)SC2=C3C=C(SC3=CN=C2)C(=O)N
Procedure, shortened: as §1

[11] = compound: CCCS(=O)(=O)Nc1ccc(F)c(C(=O)c2c[nH]c3ncc(-c4ccc(Cl)cc4)cc23)c1F [vemurafenib]
Procedure, shortened: as §1

[12] = compound: CCCS(=O)(=O)Nc1ccc(F)c(C(=O)c2c[nH]c3ncc(Cl)cc23)c1F
Procedure, shortened: as §1

[13] = compound: CCN(CCCOc1ccc2c(Nc3cc(CC(=O)Nc4cccc(F)c4)[nH]n3)ncnc2c1)CCOP(=O)(O)O [barasertib]
Procedure, shortened: as §1

[14] = compound: CC[C@@H]1C(=O)N(C)c2cnc(Nc3ccc(C(=O)NC4CCN(C)CC4)cc3OC)nc2N1C1CCCC1
Procedure, shortened: as §1

[15] = compound: CC[C@@H]1C(=O)N(C)c2cnc(Nc3ccc(C(=O)N[C@H]4CC[C@H](N5CCN(CC6CC6)CC5)CC4)cc3OC)nc2N1C(C)C [volasertib]
Procedure, shortened: as §1

[16] = compound: CCn1c(C(=O)N(C2CC2)C2CC2)cc2c3c(ncn3C)c(Nc3cc(C)n(C)n3)nc21
Procedure, shortened: as §1

[17] = compound: CCn1cc(-c2ccnc3[nH]c(-c4cccc(CN(C)C)c4)cc23)c(-c2ccc(NC(=O)N(C)C)cc2)n1
Procedure, shortened: as §1

[18] = compound: CN1CCC(CNc2ccc3ncc(-c4cccc(OC(F)(F)F)c4)n3n2)CC1
Procedure, shortened: as §1

[19] = compound: CN1CCN(CCOc2cc(OC3CCOCC3)c3c(Nc4c(Cl)ccc5c4OCO5)ncnc3c2)CC1 [saracatinib]
Procedure, shortened: as §1

[20] = compound: CN1CCN(c2nc(C3=C(c4c[nH]c5ccccc45)C(=O)NC3=O)c3ccccc3n2)CC1 [sotrastaurin]
Procedure, shortened: as §1

Sequence of UniProt P60981 (P60981 whole entry, looked up): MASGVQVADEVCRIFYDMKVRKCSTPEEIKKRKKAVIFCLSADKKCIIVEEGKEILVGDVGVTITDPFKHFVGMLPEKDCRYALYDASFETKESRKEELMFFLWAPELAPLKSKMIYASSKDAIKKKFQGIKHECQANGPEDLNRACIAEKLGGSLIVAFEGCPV
Sequence of UniProt Q8TF64 (Q8TF64 whole entry, looked up): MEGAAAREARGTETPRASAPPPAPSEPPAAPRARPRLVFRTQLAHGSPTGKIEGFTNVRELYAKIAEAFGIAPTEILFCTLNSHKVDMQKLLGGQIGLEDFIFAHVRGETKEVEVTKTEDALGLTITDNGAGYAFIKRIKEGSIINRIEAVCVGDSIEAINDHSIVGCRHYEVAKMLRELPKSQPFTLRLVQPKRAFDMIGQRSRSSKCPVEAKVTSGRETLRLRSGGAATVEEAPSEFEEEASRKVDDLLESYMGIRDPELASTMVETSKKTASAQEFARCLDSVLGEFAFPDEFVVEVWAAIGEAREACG
Sequence of UniProt Q9HCG7 (Q9HCG7 whole entry, looked up): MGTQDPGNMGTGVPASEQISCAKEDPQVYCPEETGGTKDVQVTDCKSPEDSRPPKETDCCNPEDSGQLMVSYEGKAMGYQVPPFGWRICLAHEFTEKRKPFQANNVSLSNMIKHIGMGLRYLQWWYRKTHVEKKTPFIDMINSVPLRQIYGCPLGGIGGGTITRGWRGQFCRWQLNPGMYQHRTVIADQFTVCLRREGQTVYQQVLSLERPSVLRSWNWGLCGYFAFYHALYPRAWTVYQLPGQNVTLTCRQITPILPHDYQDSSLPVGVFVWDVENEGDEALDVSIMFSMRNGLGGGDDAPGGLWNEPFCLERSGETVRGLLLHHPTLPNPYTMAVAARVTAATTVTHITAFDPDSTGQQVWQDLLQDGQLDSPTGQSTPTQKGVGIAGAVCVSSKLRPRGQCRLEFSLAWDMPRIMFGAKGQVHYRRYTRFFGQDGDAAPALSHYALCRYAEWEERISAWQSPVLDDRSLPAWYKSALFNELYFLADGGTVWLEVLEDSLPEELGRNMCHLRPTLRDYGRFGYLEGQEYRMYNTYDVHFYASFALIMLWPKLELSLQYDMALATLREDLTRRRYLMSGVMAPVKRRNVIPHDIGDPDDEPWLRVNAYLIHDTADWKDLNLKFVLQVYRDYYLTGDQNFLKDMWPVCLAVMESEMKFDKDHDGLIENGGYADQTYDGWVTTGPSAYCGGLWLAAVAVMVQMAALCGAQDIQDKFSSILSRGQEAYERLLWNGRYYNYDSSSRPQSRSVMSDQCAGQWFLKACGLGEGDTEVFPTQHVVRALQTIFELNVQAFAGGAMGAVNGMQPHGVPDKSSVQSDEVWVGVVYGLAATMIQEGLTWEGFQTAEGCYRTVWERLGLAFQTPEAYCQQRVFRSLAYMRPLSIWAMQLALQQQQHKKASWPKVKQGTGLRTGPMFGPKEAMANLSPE
Sequence of UniProt P85037 (P85037 whole entry, looked up): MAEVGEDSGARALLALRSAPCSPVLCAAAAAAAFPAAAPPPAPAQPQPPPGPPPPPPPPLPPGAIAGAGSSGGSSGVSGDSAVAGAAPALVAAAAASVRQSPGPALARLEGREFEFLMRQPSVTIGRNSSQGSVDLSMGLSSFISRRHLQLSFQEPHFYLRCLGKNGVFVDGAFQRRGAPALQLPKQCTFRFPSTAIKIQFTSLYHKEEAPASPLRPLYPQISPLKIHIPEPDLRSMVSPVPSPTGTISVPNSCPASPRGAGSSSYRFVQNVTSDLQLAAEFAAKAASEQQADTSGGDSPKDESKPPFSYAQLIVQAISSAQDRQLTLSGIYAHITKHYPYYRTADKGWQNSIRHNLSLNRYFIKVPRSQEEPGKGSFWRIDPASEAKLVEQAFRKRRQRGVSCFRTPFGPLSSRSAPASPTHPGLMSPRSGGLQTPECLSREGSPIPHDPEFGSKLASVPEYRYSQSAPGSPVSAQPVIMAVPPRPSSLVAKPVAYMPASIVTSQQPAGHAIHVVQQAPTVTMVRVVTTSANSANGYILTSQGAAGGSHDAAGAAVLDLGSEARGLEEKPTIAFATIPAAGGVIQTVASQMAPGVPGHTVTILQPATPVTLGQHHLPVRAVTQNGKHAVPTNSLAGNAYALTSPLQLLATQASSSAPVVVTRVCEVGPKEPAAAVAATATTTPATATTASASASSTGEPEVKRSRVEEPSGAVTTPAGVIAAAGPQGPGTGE
Sequence of UniProt P34913 (P34913 whole entry, looked up): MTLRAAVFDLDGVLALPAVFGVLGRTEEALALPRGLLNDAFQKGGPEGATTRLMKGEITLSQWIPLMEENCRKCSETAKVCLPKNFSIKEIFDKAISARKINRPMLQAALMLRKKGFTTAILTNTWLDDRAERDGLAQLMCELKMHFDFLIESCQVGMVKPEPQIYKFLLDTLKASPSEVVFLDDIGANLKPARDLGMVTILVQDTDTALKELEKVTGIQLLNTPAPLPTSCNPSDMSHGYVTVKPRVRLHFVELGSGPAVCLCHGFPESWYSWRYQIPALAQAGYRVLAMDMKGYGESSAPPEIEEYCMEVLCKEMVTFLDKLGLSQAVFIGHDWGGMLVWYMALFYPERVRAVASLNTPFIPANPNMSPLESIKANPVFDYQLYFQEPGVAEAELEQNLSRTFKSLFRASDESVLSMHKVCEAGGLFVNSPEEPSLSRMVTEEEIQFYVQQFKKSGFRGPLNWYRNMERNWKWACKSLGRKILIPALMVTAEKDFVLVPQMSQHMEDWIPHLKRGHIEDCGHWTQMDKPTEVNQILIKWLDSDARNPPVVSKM
Sequence of UniProt Q9UPW0 (Q9UPW0 whole entry, looked up): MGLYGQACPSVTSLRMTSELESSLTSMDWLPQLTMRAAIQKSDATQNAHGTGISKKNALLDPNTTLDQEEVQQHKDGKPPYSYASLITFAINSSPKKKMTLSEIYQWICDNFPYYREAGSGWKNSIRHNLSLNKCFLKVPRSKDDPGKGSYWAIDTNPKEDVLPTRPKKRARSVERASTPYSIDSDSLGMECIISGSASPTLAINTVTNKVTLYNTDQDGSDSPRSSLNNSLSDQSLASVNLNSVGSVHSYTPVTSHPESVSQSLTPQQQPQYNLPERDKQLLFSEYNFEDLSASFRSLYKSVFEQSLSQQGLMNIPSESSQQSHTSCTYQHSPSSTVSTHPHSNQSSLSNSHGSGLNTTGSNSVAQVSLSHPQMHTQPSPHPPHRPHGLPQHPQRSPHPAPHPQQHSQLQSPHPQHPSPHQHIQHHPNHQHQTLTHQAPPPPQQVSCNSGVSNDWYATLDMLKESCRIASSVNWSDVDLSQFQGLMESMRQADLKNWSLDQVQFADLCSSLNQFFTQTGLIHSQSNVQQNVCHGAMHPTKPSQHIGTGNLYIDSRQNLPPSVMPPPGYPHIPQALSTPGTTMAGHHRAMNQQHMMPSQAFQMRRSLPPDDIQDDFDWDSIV
Sequence of UniProt P49356 (P49356 whole entry, looked up): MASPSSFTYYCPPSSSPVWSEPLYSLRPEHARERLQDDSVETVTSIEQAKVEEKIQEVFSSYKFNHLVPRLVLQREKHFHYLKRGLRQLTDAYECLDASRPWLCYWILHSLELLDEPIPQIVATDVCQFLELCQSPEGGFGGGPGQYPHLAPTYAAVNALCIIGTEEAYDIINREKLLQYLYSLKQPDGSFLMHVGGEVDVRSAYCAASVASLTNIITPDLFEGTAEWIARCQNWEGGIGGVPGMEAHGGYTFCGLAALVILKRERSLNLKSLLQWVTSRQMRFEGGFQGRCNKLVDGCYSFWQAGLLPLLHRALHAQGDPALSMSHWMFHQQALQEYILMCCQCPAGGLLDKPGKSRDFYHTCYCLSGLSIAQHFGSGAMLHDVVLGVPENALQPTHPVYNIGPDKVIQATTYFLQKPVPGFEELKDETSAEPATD
Sequence of UniProt Q9NV70 (Q9NV70 whole entry, looked up): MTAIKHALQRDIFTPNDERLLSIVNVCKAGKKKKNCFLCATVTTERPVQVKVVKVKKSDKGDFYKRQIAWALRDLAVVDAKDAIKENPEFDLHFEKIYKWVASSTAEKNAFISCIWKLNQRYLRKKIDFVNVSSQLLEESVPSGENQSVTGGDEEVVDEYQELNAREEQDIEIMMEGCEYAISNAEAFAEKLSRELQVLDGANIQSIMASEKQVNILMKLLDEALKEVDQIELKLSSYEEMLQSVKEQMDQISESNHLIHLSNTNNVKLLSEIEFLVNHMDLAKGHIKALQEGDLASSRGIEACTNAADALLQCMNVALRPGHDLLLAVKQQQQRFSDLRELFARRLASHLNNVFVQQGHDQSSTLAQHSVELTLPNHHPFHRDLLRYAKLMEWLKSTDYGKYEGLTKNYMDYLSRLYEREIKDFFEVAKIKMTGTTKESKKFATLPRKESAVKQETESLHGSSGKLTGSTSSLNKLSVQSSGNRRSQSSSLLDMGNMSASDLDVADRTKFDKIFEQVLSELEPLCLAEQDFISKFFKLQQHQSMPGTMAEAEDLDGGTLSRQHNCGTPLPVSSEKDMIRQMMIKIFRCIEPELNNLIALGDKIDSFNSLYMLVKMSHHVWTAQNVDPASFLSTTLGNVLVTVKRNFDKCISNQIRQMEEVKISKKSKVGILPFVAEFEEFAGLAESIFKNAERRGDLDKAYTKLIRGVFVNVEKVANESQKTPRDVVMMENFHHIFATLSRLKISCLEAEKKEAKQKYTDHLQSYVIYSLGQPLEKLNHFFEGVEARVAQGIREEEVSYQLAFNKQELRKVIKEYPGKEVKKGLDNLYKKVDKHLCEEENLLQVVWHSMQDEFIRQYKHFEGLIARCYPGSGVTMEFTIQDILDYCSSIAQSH
Sequence of UniProt Q9NRW4 (Q9NRW4 whole entry, looked up): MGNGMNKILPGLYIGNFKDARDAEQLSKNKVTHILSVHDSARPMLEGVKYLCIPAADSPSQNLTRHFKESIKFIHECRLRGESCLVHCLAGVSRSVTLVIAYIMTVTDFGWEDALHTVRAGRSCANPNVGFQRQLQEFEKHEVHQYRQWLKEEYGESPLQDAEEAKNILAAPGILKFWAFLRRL

Target | log2 fold change [1] | log2 fold change [2] | log2 fold change [3] | log2 fold change [4] | log2 fold change [5] | log2 fold change [6] | log2 fold change [7] | log2 fold change [8] | log2 fold change [9] | log2 fold change [10] | log2 fold change [11] | log2 fold change [12] | log2 fold change [13] | log2 fold change [14] | log2 fold change [15] | log2 fold change [16] | log2 fold change [17] | log2 fold change [18] | log2 fold change [19] | log2 fold change [20]
DSTN (UniProt P60981) | -0.011 | -0.013 | -0.004 | 0.038 | -0.006 | -0.001 | 0.045 | -0.005 | -0.012 | -0.003 | -0.006 | -0.002 | -0.005 | -0.015 | -0.013 | 0.015 | 0.025 | 0.035 | -0.005 | -0.011
FOXK1 (UniProt P85037) | 0.033 | 0.005 | 0.082 | 0.063 | -0.011 | 0.018 | 0.007 | -0.025 | -0.001 | 0.011 | -0.01 | 0.008 | 0.025 | -0.007 | -0.019 | 0.013 | -0.014 | 0.026 | 0.005 | -0.012
DUSP22 isoform 2 (UniProt Q9NRW4) | -0.059 | 0.043 | 0.007 | 0.02 | -0.092 | 0.177 | -0.046 |  | 0.081 | 0.007 | 0.134 | -0.109 | -0.016 |  | 0.006 | -0.033 | -0.125 | 0.052 | 0.009 | 
EXOC1 (UniProt Q9NV70) | -0.043 | 0.012 | 0.04 | -0.004 | -0.023 | -0.022 | 0.016 | -0.026 | 0.032 | -0.011 | 0 | 0.027 | 0.051 | -0.106 | -0.03 | 0.082 | 0.053 | -0.119 | 0 | 0.02
GBA2 (UniProt Q9HCG7) | -0.071 | -0.046 | 0.082 | -0.097 | 0.042 | -0.037 | 0.077 | 0.004 | 0.08 | 0.021 |  | 0.12 | -0.01 | 0.099 | -0.21 | 0 | -0.076 | 0.025 | 0.033 | 0.001
EIF2B5 (UniProt Q13144) | 0 | 0.008 | 0.027 | -0.018 | 0.008 | -0.019 | 0.012 | -0.031 | 0.008 | 0.02 | -0.007 | 0.019 | 0.013 | -0.012 | -0.027 | 0.021 | -0.065 | -0.057 | 0.009 | 0.038
FLAD1 (UniProt Q8NFF5) | -0.011 | 0.002 | 0.016 | -0.014 | -0.072 | -0.004 | -0.026 | 0.002 | 0.011 | 0.015 | -0.051 | 0.022 | -0.063 | 0.055 | -0.028 | 0.01 | -0.002 | -0.035 | -0.001 | 0.075
GIPC3 (UniProt Q8TF64) | -0.021 | -0.078 | -0.019 | -0.011 | 0.022 | 0.282 | -0.019 | 0.185 | -0.033 | -0.13 |  | -0.119 | 0.055 | -0.15 | -0.041 | -0.045 | -0.01 | 0.144 | 0.029 | 0.006
FNTB (UniProt P49356) | -0.018 | 0.005 | 0.03 | -0.013 | -0.022 | -0.036 | -0.026 | -0.011 | 0.038 | -0.013 | 0.055 | -0.009 | -0.036 | 0.285 (active) | 0.005 | 0.037 | -0.036 | 0.016 | 0.016 | 0.042
FAT2 (UniProt Q9NYQ8) | 0.01 | 0.057 | -0.156 | -0.123 | -0.314 | -0.019 |  | 0.166 | 0.038 | -0.023 | 0.213 | 0.19 | -0.001 | 0.016 | -0.097 | 0.089 | -0.487 | 0.248 |  | 0.125
EPHX2 (UniProt P34913) | 0.051 | -0.002 | -0.001 | -0.02 | 0.099 | 0.004 | -0.006 | 0.11 | 0.06 | 0.051 | -0.026 | -0.01 | -0.026 | 0.016 | 0.041 | -0.004 | -0.044 | 0.119 | -0.018 | 0.06
FOXJ3 (UniProt Q9UPW0) | -0.003 | 0.002 | -0.021 | -0.08 | 0.047 | -0.026 | -0.022 | 0.071 | 0.025 | 0.006 | 0.111 | 0.124 | 0.038 | 0.054 | -0.096 | 0.02 | 0.032 | -0.08 | 0.023 | 0.018
